# Hit rate of the full screen: of about 150,000 compounds, about 6,500 (4.3%) were called active. Inconclusive results (about 12%) are left out. The list comes from a sample in which actives are over-represented; it also holds similar structures and randomly drawn compounds. Values without a mark were called inactive. The call rests on the fitted dose curve; in most records, active means well fitted inhibition curve with a large enough effect (not every such curve was filed as active); inconclusive means small, poorly fitted or top-dose-only effect, or another doubt; inactive means no such curve, though single readings can be large or run the other way.
# Molecular target: 15-hydroxyprostaglandin dehydrogenase [NAD(+)] (Homo sapiens) (UniProt P15428)
# Experiment: qHTS Assay for Inhibitors of HPGD (15-Hydroxyprostaglandin Dehydrogenase)
# Conditions: purified HPGD, NADH fluorescence kinetic, PGE2 substrate; activity change, negative = inhibition: hits give low values
# Summary of the method: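 NADH formation kinetics: reaction with 30 uM PGE2 and 1 mM NAD+ (final), 20 nM enzyme, Tris-HCl pH 8 with Tween 20, after 15 min compound preincubation at room temperature. Fluorescence change, last versus first of five reads.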
# On the % scale 0 is the no-effect control and ±100 the full control effect; potency means the concentration at half of the fitted maximal effect.
# Chain of 15-hydroxyprostaglandin dehydrogenase [NAD(+)] (Homo sapiens) (P15428 whole entry, looked up): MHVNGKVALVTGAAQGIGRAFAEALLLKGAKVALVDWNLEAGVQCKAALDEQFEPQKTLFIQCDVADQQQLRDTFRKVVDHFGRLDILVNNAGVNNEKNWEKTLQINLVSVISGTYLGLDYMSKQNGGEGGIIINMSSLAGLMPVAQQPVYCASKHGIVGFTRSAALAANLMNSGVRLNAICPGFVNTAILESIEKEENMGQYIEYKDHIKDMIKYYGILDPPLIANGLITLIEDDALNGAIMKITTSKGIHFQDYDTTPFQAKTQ
Compound,"activity change, negative = inhibition",Potency
Cc1ccc(C2=NN(C(=O)CSc3nc(N)cc(N)n3)C(c3ccco3)C2)cc1 (stereo not drawn),-20.9%,–
Cc1scc(C(=O)NNC(=S)NCC(C)C)c1C,-5.27%,–
Cc1ccc(C(=O)N/C(=C/c2cccnc2)C(=O)O)cc1,-13.7%,–
Cc1cc(C(=O)Nc2c(C)nn(Cc3ccccc3)c2C)on1,-12.9%,–
O=C(CCN1C(=O)c2ccccc2C1=O)NNC(=O)c1ccc(Cl)cc1Cl,-7.71%,–
CCOC(=O)CNC(=O)CSc1nc2cccnc2n1CC,-17.6%,–
Cc1ccccc1NC(=S)Nc1cccc([N+](=O)[O-])c1,-3.09%,–
CCOc1cc(-c2noc(CCC(=O)N3CCOCC3)n2)ccc1OC,-8.81%,–
O=C(c1ccc2c(c1)OCO2)N1CCN(C(=O)c2ccco2)CC1,-11.7%,–
CCOC(=O)C1=C(C)Nc2sc(C(=O)c3ccc(Br)cc3)c(N)c2C1c1ccc(C(=O)OC)cc1 (stereo not drawn),-7.23%,–
CC(=O)c1c(C)[nH]c(C(=O)OCC(=O)Nc2cc(S(=O)(=O)N3CCCCC3)ccc2C)c1C,-12.5%,–
O=C(NC1CC1)c1ccc2c(c1)NC(=O)c1ccccc1S2,–,20 µM (active)
O=C(NCCc1ccccc1)c1ccc(OCCOc2ccccc2)cc1,-14.9%,–
CC1CCN(C(=O)c2ccc(CSc3ccc(Cl)cc3)cc2)CC1,–,0.891 µM (active)
O=C(NCc1ccc2c(c1)OCO2)C12CC3CC(CC(C3)C1)C2,–,31.6 µM (active)
CCCCC(NS(=O)(=O)c1ccc(C)cc1)C(=O)Oc1ccc2c3c(c(=O)oc2c1)CCC3 (stereo not drawn),-8.04%,–
C=CC1=C2C=C(C3CC3)N(CC(C)C)C=C2C(=O)C(C)(OC(=O)c2ccco2)C1=O (stereo not drawn),-3.22%,–
Cc1ccc(NN=Nc2nc3c([nH]2)c(=O)n(C)c(=O)n3C)cc1,–,22.4 µM (active)
Cc1sc2nc(SCC(N)=O)n(C)c(=O)c2c1C,-0.652%,–
O=C(Oc1ccccc1C(=S)N1CCCCC1)c1cc([N+](=O)[O-])cc([N+](=O)[O-])c1,–,14.1 µM (active)
CCCCNC(=O)CSc1nc2ccc(NC(=O)CSc3nnc(N)s3)cc2s1,–,5.01 µM (active)
Brc1ccc(/C=N/N2CCN(C3c4ccccc4-c4ccccc43)CC2)s1,-4.34%,–
CC1CCCCN1S(=O)(=O)c1ccc(S(=O)(=O)N(CC(=O)Nc2ccccc2)Cc2cccs2)cc1 (stereo not drawn),-10.3%,–
CCCCCCn1c(SCC(=O)c2ccccc2)nc2c1c(=O)[nH]c(=O)n2C,-21.9%,–

Compound,"activity change, negative = inhibition",Potency
CSc1ccccc1NC(=O)Cc1ccc(Br)cc1,-10.6%,–
O=C(Nc1ccn(Cc2ccc(F)cc2)n1)c1ccncc1,1.11%,–
Cn1c(-c2ccc(F)cc2)cnc1SCC(=O)NCc1ccco1,–,31.6 µM (active)
O=C(COc1cccc(F)c1)Oc1ccc(C(=O)c2ccccc2)cc1,–,7.94 µM (active)
COc1ccc(C2C(C#N)=C(/N=C/N3CCOCC3)OC3=C2C(=O)CC(C)(C)C3)cc1OC (stereo not drawn),-16.4%,–
COc1ccc(C(=O)Nc2nc(-c3ccc(OC)cc3)c(-c3ccc([N+](=O)[O-])cc3)s2)cc1,-12.2%,–
O=C(CSCc1ccc(Cl)cc1)N1CCN(Cc2ccc3c(c2)OCO3)CC1,-13.7%,–
Cc1ccc(S(=O)(=O)N(NC2=NS(=O)(=O)c3ccccc32)C(=O)c2ccccc2)cc1,-7.36%,–
CCOC(=O)C1=NO[C@@]2(C=C(Br)C(=O)[C@H]3O[C@H]32)C1,-23%,–
COc1cc(OC)cc(-c2nc3nc(C)c(CCC(=O)NCc4ccco4)c(C)n3n2)c1,-10.9%,–
O=C1NC(c2ccccc2)=NC1(Nc1ccccn1)C(F)(F)F (stereo not drawn),-0.712%,–
COc1cc(/C=C/C(=O)O)cc(S(=O)(=O)Nc2ccccc2SC)c1OC,-7.12%,–
CCN1C(=O)N[C@@H](CCc2ccccc2)C(C(=O)OC)=C1C,-3.92%,–
Nc1nc(SCc2ccccc2Cl)n[nH]1,-3%,–
Cc1ccc(OCCCC(=O)N2CCOCC2)c(C)c1,–,20 µM (active)
O=C1NC(c2ccc(-c3ccccc3[N+](=O)[O-])o2)C(C(=O)c2ccc(Cl)cc2)C(O)(C(F)(F)F)N1 (stereo not drawn),-3.47%,–
CCOP(=O)(OCC)C(Nc1cccc(C)c1)c1ccc(F)cc1 (stereo not drawn),-7.61%,–
O=c1nc2s/c(=C\c3ccco3)c(=O)n2nc1Cc1ccccc1,-22.5%,–
CC1CN(C(=S)SCC(=O)c2ccccc2)CC(C)O1 (stereo not drawn),-10.1%,–
COc1ccc(-n2c(C)csc2=S)cc1,-9.23%,–
O=C(NCc1cccs1)C(=O)NCC1OCCCN1S(=O)(=O)c1ccc(F)cc1 (stereo not drawn),-5.48%,–
c1ccc(-n2ncc3c(N4CCCC4)ncnc32)cc1,-12.9%,–
COC(=O)c1cc(C(=O)OC)cc(N2C(=O)CC(N3CCN(c4ccccc4)CC3)C2=O)c1 (stereo not drawn),-19.8%,–
O=C(Nc1nc(-c2ccc(-c3ccccc3)cc2)cs1)c1cnccn1,-5.23%,–

Compound,"activity change, negative = inhibition",Potency
OC[C@H]1O[C@@H](n2cnc3c(NC4CCCC4)ncnc32)[C@H](O)[C@H]1O,-4.78%,–
COc1ccc(C(=O)c2c(C)oc3cc([N+](=O)[O-])c(O)c([N+](=O)[O-])c23)cc1,–,14.1 µM (active)
CC1CCc2sc(C(=O)N/N=C/C3CCCCC3)cc2C1 (stereo not drawn),-7.97%,–
Cc1ncn(C23CC4CC(CC(O)(C4)C2)C3)n1,-6.48%,–
Nc1nc(SCC(=O)NNc2c(Cl)cc(Cl)cc2Cl)n[nH]1,–,35.5 µM (active)
COCCNC(=O)c1ccc(N2CCC3(CC2)OCCO3)c([N+](=O)[O-])c1,-17.4%,–
c1c2c(cc3sc(N4CCCCC4)nc13)OCCO2,–,25.1 µM (active)
Cc1c(C(=O)NCC2CCCO2)sc2nc(-c3ccccc3)cn12 (stereo not drawn),–,28.2 µM (active)
Cc1ccc(S(=O)(=O)N2CCC(N3CCCCCC3)CC2)cc1,-7.84%,–
COCCCNC(=O)c1ccc2c(c1)ncn2-c1ccccc1OC,–,11.2 µM (active)
Cc1cc(=O)oc(C)c1C(=O)N1CCCCC1,-2.92%,–
Cc1ccc(Nc2ccc(C(N)=O)cc2[N+](=O)[O-])cc1,-24.4%,–
CCOC(=O)CSc1nc2c(c(=O)n(C)c(=O)n2C)n1Cc1ccccc1F,-4.76%,–
CCOc1ccc(-c2n[nH]c(=S)n2/N=C/c2cc3c(cc2[N+](=O)[O-])OCO3)cc1,–,3.55 µM (active)
CCn1ncc(CNC(=O)C2(C)CC2(Br)Br)c1C (stereo not drawn),–,14.1 µM (active)
Cc1cc(C(=O)OCC(=O)Nc2nnc(C(C)C)s2)c2ccccc2n1,-10.9%,–
O=c1c2ccccc2oc2nc(C3CCCCC3)n(Cc3ccco3)c(=O)c12,-6.04%,–
CCC(=O)Nc1sc(C(=O)N2CCCCC2)c(C)c1C#N,–,4.47 µM (active)
CC(=O)NC1C(OCc2ccccc2)OC(COC(C)=O)C(OC(C)=O)C1OC(C)=O (stereo not drawn),-0.385%,–
COc1cccc(C(=O)Nc2cc3c(cc2Br)OCCCO3)c1,-9.03%,–
O=C(c1cncc(Br)c1)N1CCN(c2ccc([N+](=O)[O-])cc2)CC1,-27.4%,–
Cc1nc2ccccc2cc1C(=O)N/N=C/c1ccc([N+](=O)[O-])cc1,-5.88%,–
CN(C)c1ccc(C(CNC(=O)c2ccc(F)cc2)c2c[nH]c3ccccc23)cc1 (stereo not drawn),-5.43%,–
COc1ccc(Br)cc1C(=O)Nc1cccc(C)c1C,-28.1%,–

Compound,"activity change, negative = inhibition",Potency
COc1ccccc1NC(=O)C1=C(C)NC2=C(C(=O)CCC2)C1c1ccc(C)o1 (stereo not drawn),-4.54%,–
Cc1ccc(SCC(=O)Nc2ccc3c(c2)OCCO3)cc1,-4%,–
CCCCCCOC(=O)NCC(O)c1ccccc1 (stereo not drawn),-19.8%,–
Cc1nn(Cc2ccccc2)c(C)c1C(=O)NCCN1C(=O)S/C(=C\c2ccc(F)cc2)C1=O,-19.6%,–
Cc1cccc(C)c1NC(=O)C(c1ccccc1)N1CC(=O)Nc2ccccc21 (stereo not drawn),-5.54%,–
CCN1C(=O)/C(=C\N2CCN(c3ccccc3)CC2)SC1=S,-18.6%,–
O=C(Nc1ccccc1)OCc1cc(-c2ccc(Cl)cc2)on1,-7.01%,–
COc1cccc([C@@H]2Oc3ccc(Br)cc3C(=O)[C@H]2OC(=O)NCc2ccc3c(c2)OCO3)c1,-12.1%,–
Cc1cccc(N2C(=O)C3C(c4ccccc4)OC4(C(=O)c5ccccc5C4=O)C3C2=O)c1 (stereo not drawn),-4.94%,–
Cc1cc(C)cc(Oc2nc3c(C)cccn3c(=O)c2/C=C(\C#N)C(=O)NC2CCS(=O)(=O)C2)c1 (stereo not drawn),-10.8%,–
NC1CCN(O)C1=O (stereo not drawn),-4.5%,–
Cc1c(O)c(Br)c(C)c(O)c1Br (tested in a mixture with another compound),–,0.891 µM (active)
O=C(O)Cc1ccc(NC(=O)c2cccs2)cc1,-5.78%,–
O=C(NC1CCCC1)C(NS(=O)(=O)c1ccc(Br)s1)c1ccccc1 (stereo not drawn),-1.61%,–
COc1ccc(NS(=O)(=O)c2ccc(NC(=O)C(C)(C(F)(F)F)C(F)(F)F)cc2)nn1,-19.1%,–
CCOc1cc(C(=O)OCC(=O)Nc2cccc(C)c2)ccc1OCC(=O)N1CCOCC1,-18.5%,–
Cc1cc(C)nc(SCc2ccccc2C#N)n1,-12.7%,–
Cc1nn(Cc2ccc(F)cc2)c(C)c1NC(=O)c1cccnc1Cl,-10.3%,–
Cc1cc(=O)[nH]c(SCc2cc(Cl)ccc2OC(F)F)n1,–,14.1 µM (active)
C/C(Cc1ccccc1)=N\NC(=O)CNC(=O)c1cccc(Br)c1,-6.55%,–
CCCCOc1ccc(C(=O)N/C(=C/C=C/c2ccccc2)C(=O)N2CCOCC2)cc1,-16%,–
